{"source": "ChEMBL document CHEMBL3433997", "about": "“St. Jude Leishmania screening dataset” (2016)", "data": [{"biological_target": "Solute carrier family 2, facilitated glucose transporter member 1 (Homo sapiens) (UniProt P11166)", "sequence (P11166 whole entry)": "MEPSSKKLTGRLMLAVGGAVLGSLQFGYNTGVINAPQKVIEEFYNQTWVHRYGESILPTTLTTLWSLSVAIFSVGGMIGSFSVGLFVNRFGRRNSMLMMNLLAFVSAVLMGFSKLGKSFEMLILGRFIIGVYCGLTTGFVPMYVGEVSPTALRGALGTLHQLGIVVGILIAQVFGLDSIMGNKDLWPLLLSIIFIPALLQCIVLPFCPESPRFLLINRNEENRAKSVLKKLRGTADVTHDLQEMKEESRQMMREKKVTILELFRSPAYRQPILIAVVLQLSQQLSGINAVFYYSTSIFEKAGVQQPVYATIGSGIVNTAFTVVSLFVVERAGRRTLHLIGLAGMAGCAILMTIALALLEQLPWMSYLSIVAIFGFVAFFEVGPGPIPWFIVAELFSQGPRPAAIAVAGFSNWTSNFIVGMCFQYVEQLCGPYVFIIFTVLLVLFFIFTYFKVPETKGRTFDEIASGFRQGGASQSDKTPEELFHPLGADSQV", "assay": "ST_JUDE_LEISH: Cytotoxicity at 2uM final concentration against transgenic Leishmania Mexicana promastigotes LmGLUT1 that are glucose transport deficient and complemented with the human glucose transporter GLUT1. Activity is measured by DNA content using SYBR green in vitro", "assay_type": "functional", "units": {"inhibition": "%"}, "values": [{"molecule": "Cc1ccccc1CCNC(=O)c1ccc(N2CCN(c3ccncc3)CC2)nc1", "inhibition": 3.94}, {"molecule": "COc1ccc(CC2(c3ccc(F)cc3)N=C(N)N(CCCc3ccc(F)c(F)c3)C2=O)cc1", "note": "(stereo not given)", "inhibition": 2.06}, {"molecule": "CCOc1cc(C(=O)Nc2ccccc2N2CCN(S(C)(=O)=O)CC2)cc(OCC)c1OCC", "inhibition": 3.72}, {"molecule": "COc1ccc(NC(=O)/C=C/c2ccccc2Cl)cc1OCCN1CCN(c2ccncc2)CC1", "inhibition": 1.29}, {"molecule": "COc1cc2nc(NCC3CCCO3)n3nc(-c4ccccc4)nc3c2cc1OC", "note": "(stereo not given)", "inhibition": 8.44}, {"molecule": "CCNc1cc(C)nc(Nc2ccc(NC(=O)c3c(F)cccc3Cl)cc2)n1", "inhibition": 10.6}, {"molecule": "OC1CCN(c2cc(-c3ccccn3)nc(-c3ccccn3)n2)CC1", "inhibition": -1.43}, {"molecule": "CCNc1cc(C(=O)N[C@@H](Cc2ccccc2)[C@H](O)CNC2(CC)CC2)cc(N2CCCCS2(=O)=O)c1", "inhibition": -3.85}, {"molecule": "CCOC(=O)c1nc(-c2cccc(F)c2)[nH]c1N", "inhibition": 1.32}, {"molecule": "CCCC(C)Nc1nc(C)cc(N[C@@H](Cc2ccccc2)C(=O)NCc2cccc(F)c2)n1", "note": "(stereo not given in full)", "inhibition": 4.14}, {"molecule": "CC(=O)Oc1c(C2CCN(CCCCNC(=O)c3ccc(-c4ccc(C#N)cc4)cc3)CC2)ccc2c1CCCC2", "inhibition": 0.47}, {"molecule": "Cc1cccc(NC(=O)Nc2ccc(I)c(OCCN(C)C)c2)c1C", "inhibition": 15.2}, {"molecule": "CNCCNCc1cccc(-c2cccc(-c3nc4cccc(C)c4[nH]3)c2)c1", "inhibition": 0.8}, {"molecule": "CCCN1CCN(CCCNc2c3ccccc3nc3ccccc23)CC1", "inhibition": 73.1}, {"molecule": "O=C1C(=Cc2cc(Cc3ccccc3)ccc2O)SC(=S)N1Cc1ccccc1", "inhibition": 8.42}, {"molecule": "O=C(Nc1cccc(CN2CCCN(Cc3ccc(F)cc3)CC2)c1)c1ccc(Cl)c(Cl)c1", "inhibition": 4.82}, {"molecule": "CC1(C)CC(=O)c2c(O)cc(OCc3ccncc3)cc2O1", "inhibition": 2.92}, {"molecule": "CN(C)c1ccc(-c2csc(C(=O)NC3CCCCN(Cc4ccc(C(C)(C)C)cc4)C3)c2)cc1", "note": "(stereo not given)", "inhibition": -1.22}, {"molecule": "O=C(/C=C/c1ccc(Cl)c(Cl)c1)NCCCCCN1CCC(NC(=O)c2cccc(Cl)c2)CC1", "inhibition": 9.72}, {"molecule": "Clc1ccc(Sc2cncnc2N2CCOCC2)cc1", "inhibition": 3.31}, {"molecule": "CN(c1ccc(NC(=O)Nc2cc(C(F)(F)F)ccc2F)cc1)c1ccnc(NCCN2CCCC2)n1", "inhibition": 5.11}, {"molecule": "Cc1ccc(Nc2nccc(Nc3ccc4c(C)n[nH]c4c3)n2)cc1F", "inhibition": 3.22}, {"molecule": "CCN(CC)Cc1cc(Nc2ccnc3cc(Cl)ccc23)ccc1O", "inhibition": -1.88}, {"molecule": "CN(C)CCOc1cc(NC(=O)Nc2ccc3c(c2)CCCC3=O)ccc1I", "inhibition": 5.03}, {"molecule": "CCCCCCn1c(Sc2ccc(C#N)c([N+](=O)[O-])c2)nnc1-c1ccc(Cl)cc1", "inhibition": 5.74}, {"molecule": "CCNc1cc(C(=O)NC(Cc2ccccc2)C(O)CNC(C)(C)CCCC(C)C)c(F)c(N2CCCS2(=O)=O)c1", "note": "(stereo not given)", "inhibition": -2.99}, {"molecule": "Clc1ccccc1/C=C/c1cncnc1Nc1ccc2[nH]c(Cc3ccccc3)nc2c1", "inhibition": 7.21}, {"molecule": "COc1cc(NC(=O)NC(CCN2CCC3(CCc4ccccc43)CC2)c2ccc(Cl)c(Cl)c2)cc(OC)c1OC", "note": "(stereo not given)", "inhibition": 0.41}, {"molecule": "CN(C)CCNC(=O)N1CCCN(c2ncnc3cc(-c4ccccc4)sc23)CC1", "inhibition": 8.06}, {"molecule": "COc1cc(CC2c3cc(O)c(Cl)cc3CCN2C)c(OC)cc1C", "note": "(stereo not given)", "inhibition": 3.63}, {"molecule": "FC(F)(F)c1ccc2[nH]c(-c3ccc(-c4cccc(CN5CCN(CCN6CCOCC6)CC5)c4)cc3)nc2c1", "inhibition": 1.77}, {"molecule": "COc1cc2nc(N3CCC(CNC(=O)c4cccc5cc[nH]c45)CC3)nc(N)c2cc1OC", "inhibition": 6.26}, {"molecule": "CON=Cc1sc(CNCCCN=c2cc(O)c3ccccc3[nH]2)c(C)c1Br", "inhibition": 4.13}, {"molecule": "Cc1cccc(NC(=O)N(Cc2cc3cc(C)cc(C)c3[nH]c2=O)C2CC2)c1", "inhibition": 9.62}, {"molecule": "CC1(C)NC(N)=NC(=N)N1OCCCOc1c(Cl)cc(Cl)cc1Cl", "inhibition": -1.14}, {"molecule": "Cc1cc(C)c(NC(=O)NC2CCN(CCCCCNC(=O)/C=C/c3ccc(Cl)c(Cl)c3)CC2)c(C)c1", "inhibition": 4.35}, {"molecule": "COC(=O)c1cccc(C#CCCOCCCCCCNC[C@H](O)c2cc(Cl)c(N)c(Cl)c2)c1", "inhibition": 2.64}, {"molecule": "O=S(=O)(c1cc(Cl)c(Cl)cc1Cl)N1CCCCC(c2ccc(C(F)(F)F)cc2)=N1", "inhibition": -0.66}, {"molecule": "COc1cc(NC(=O)/C=C/c2ccccc2OC(F)(F)F)cc(OCCN2CCCCC2)c1", "inhibition": 2.6}, {"molecule": "O=C(Nc1ccc(OC2CCN(Cc3ccc(F)cc3)C2)c(Cl)c1)c1ccoc1", "note": "(stereo not given)", "inhibition": 0.67}]}, {"biological_target": "Hexose transporter 1 (Plasmodium falciparum) (UniProt O97467)", "assay": "ST_JUDE_LEISH: Cytotoxicity at 2uM final concentration against transgenic Leishmania Mexicana promastigotes LmPfHT that are glucose transport deficient and complemented with the Plasmodium falciparum hexose transporter. Activity is measured by DNA content using SYBR green in vitro", "assay_type": "functional", "units": {"inhibition": "%"}, "values": [{"molecule": "Cc1ccccc1CCNC(=O)c1ccc(N2CCN(c3ccncc3)CC2)nc1", "inhibition": 1.96}, {"molecule": "COc1ccc(CC2(c3ccc(F)cc3)N=C(N)N(CCCc3ccc(F)c(F)c3)C2=O)cc1", "note": "(stereo not given)", "inhibition": 5.53}, {"molecule": "CCOc1cc(C(=O)Nc2ccccc2N2CCN(S(C)(=O)=O)CC2)cc(OCC)c1OCC", "inhibition": 3.96}, {"molecule": "COc1ccc(NC(=O)/C=C/c2ccccc2Cl)cc1OCCN1CCN(c2ccncc2)CC1", "inhibition": -0.96}, {"molecule": "COc1cc2nc(NCC3CCCO3)n3nc(-c4ccccc4)nc3c2cc1OC", "note": "(stereo not given)", "inhibition": 6.19}, {"molecule": "CCNc1cc(C)nc(Nc2ccc(NC(=O)c3c(F)cccc3Cl)cc2)n1", "inhibition": 11}, {"molecule": "OC1CCN(c2cc(-c3ccccn3)nc(-c3ccccn3)n2)CC1", "inhibition": 2.02}, {"molecule": "CCNc1cc(C(=O)N[C@@H](Cc2ccccc2)[C@H](O)CNC2(CC)CC2)cc(N2CCCCS2(=O)=O)c1", "inhibition": 2.01}, {"molecule": "CCOC(=O)c1nc(-c2cccc(F)c2)[nH]c1N", "inhibition": 0.39}, {"molecule": "CCCC(C)Nc1nc(C)cc(N[C@@H](Cc2ccccc2)C(=O)NCc2cccc(F)c2)n1", "note": "(stereo not given in full)", "inhibition": 4.96}, {"molecule": "CC(=O)Oc1c(C2CCN(CCCCNC(=O)c3ccc(-c4ccc(C#N)cc4)cc3)CC2)ccc2c1CCCC2", "inhibition": 1.16}, {"molecule": "Cc1cccc(NC(=O)Nc2ccc(I)c(OCCN(C)C)c2)c1C", "inhibition": 9.78}, {"molecule": "CNCCNCc1cccc(-c2cccc(-c3nc4cccc(C)c4[nH]3)c2)c1", "inhibition": 2.47}, {"molecule": "CCCN1CCN(CCCNc2c3ccccc3nc3ccccc23)CC1", "inhibition": 78.2}, {"molecule": "O=C1C(=Cc2cc(Cc3ccccc3)ccc2O)SC(=S)N1Cc1ccccc1", "inhibition": 7.14}, {"molecule": "O=C(Nc1cccc(CN2CCCN(Cc3ccc(F)cc3)CC2)c1)c1ccc(Cl)c(Cl)c1", "inhibition": 4.15}, {"molecule": "CC1(C)CC(=O)c2c(O)cc(OCc3ccncc3)cc2O1", "inhibition": 0.56}, {"molecule": "CN(C)c1ccc(-c2csc(C(=O)NC3CCCCN(Cc4ccc(C(C)(C)C)cc4)C3)c2)cc1", "note": "(stereo not given)", "inhibition": -0.61}, {"molecule": "O=C(/C=C/c1ccc(Cl)c(Cl)c1)NCCCCCN1CCC(NC(=O)c2cccc(Cl)c2)CC1", "inhibition": 10.2}, {"molecule": "Clc1ccc(Sc2cncnc2N2CCOCC2)cc1", "inhibition": 1.01}, {"molecule": "CN(c1ccc(NC(=O)Nc2cc(C(F)(F)F)ccc2F)cc1)c1ccnc(NCCN2CCCC2)n1", "inhibition": 4.8}, {"molecule": "Cc1ccc(Nc2nccc(Nc3ccc4c(C)n[nH]c4c3)n2)cc1F", "inhibition": 4.19}, {"molecule": "CCN(CC)Cc1cc(Nc2ccnc3cc(Cl)ccc23)ccc1O", "inhibition": 2.29}, {"molecule": "CN(C)CCOc1cc(NC(=O)Nc2ccc3c(c2)CCCC3=O)ccc1I", "inhibition": 7.25}, {"molecule": "CCCCCCn1c(Sc2ccc(C#N)c([N+](=O)[O-])c2)nnc1-c1ccc(Cl)cc1", "inhibition": 7.85}, {"molecule": "CCNc1cc(C(=O)NC(Cc2ccccc2)C(O)CNC(C)(C)CCCC(C)C)c(F)c(N2CCCS2(=O)=O)c1", "note": "(stereo not given)", "inhibition": -1.24}, {"molecule": "Clc1ccccc1/C=C/c1cncnc1Nc1ccc2[nH]c(Cc3ccccc3)nc2c1", "inhibition": 2.53}, {"molecule": "COc1cc(NC(=O)NC(CCN2CCC3(CCc4ccccc43)CC2)c2ccc(Cl)c(Cl)c2)cc(OC)c1OC", "note": "(stereo not given)", "inhibition": 0.09}, {"molecule": "CN(C)CCNC(=O)N1CCCN(c2ncnc3cc(-c4ccccc4)sc23)CC1", "inhibition": 5.39}, {"molecule": "COc1cc(CC2c3cc(O)c(Cl)cc3CCN2C)c(OC)cc1C", "note": "(stereo not given)", "inhibition": 4.4}, {"molecule": "FC(F)(F)c1ccc2[nH]c(-c3ccc(-c4cccc(CN5CCN(CCN6CCOCC6)CC5)c4)cc3)nc2c1", "inhibition": 3.69}, {"molecule": "COc1cc2nc(N3CCC(CNC(=O)c4cccc5cc[nH]c45)CC3)nc(N)c2cc1OC", "inhibition": 4.21}, {"molecule": "CON=Cc1sc(CNCCCN=c2cc(O)c3ccccc3[nH]2)c(C)c1Br", "inhibition": 4.13}, {"molecule": "Cc1cccc(NC(=O)N(Cc2cc3cc(C)cc(C)c3[nH]c2=O)C2CC2)c1", "inhibition": 10.1}, {"molecule": "CC1(C)NC(N)=NC(=N)N1OCCCOc1c(Cl)cc(Cl)cc1Cl", "inhibition": 0.14}, {"molecule": "Cc1cc(C)c(NC(=O)NC2CCN(CCCCCNC(=O)/C=C/c3ccc(Cl)c(Cl)c3)CC2)c(C)c1", "inhibition": 2.53}, {"molecule": "COC(=O)c1cccc(C#CCCOCCCCCCNC[C@H](O)c2cc(Cl)c(N)c(Cl)c2)c1", "inhibition": 0.28}, {"molecule": "O=S(=O)(c1cc(Cl)c(Cl)cc1Cl)N1CCCCC(c2ccc(C(F)(F)F)cc2)=N1", "inhibition": 0.43}, {"molecule": "COc1cc(NC(=O)/C=C/c2ccccc2OC(F)(F)F)cc(OCCN2CCCCC2)c1", "inhibition": 1.06}, {"molecule": "O=C(Nc1ccc(OC2CCN(Cc3ccc(F)cc3)C2)c(Cl)c1)c1ccoc1", "note": "(stereo not given)", "inhibition": 1.54}]}]}
